Integrin act MD: activators of alpha7 integrin expression for muscular dystrophy; alpha7betagal myoblasts, beta-gal FDG fluorescence, 48 h; Potency, µM (doses to about 38.3 µM), without a hit: at the highest dose activation, actives largely listed as activators; 350,000 tested, 0.064% active;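 also: potency is read from the fitted curve at half-maximal effect; 100% = response of the positive control SU9516; nearly all actives have a fitted effect of over 60% in size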
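Alpha7betagal+/- myoblasts (passage 13) were plated 16-24 hr, then exposed to compounds (1:260 dilution of DMSO stock) for 48 hours at 37C. After MPER lysis, β-galactosidase reporter activity was read as FDG fluorescence (ex 480/em 540) after 30 minutes.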
uPA generation: cell surface uPA generation inhibition. cell surface uPA generation assay, qHTS. Potency, µM (titrated, usually from 38.3 µM), for inactives: at the highest dose activity change, negative = inhibition, usual class: inhibitors. 330,000 tested, 0.31% active. AID 540303; active = well fitted inhibition curve with a large enough effect; inconclusive = small, poorly fitted or top-dose-only effect; inactive = no such curve, though single readings can be large or run the other way; tested in mouse RAW 264.7 cells; also: potency is read from the fitted curve at half-maximal effect; % is scaled to controls: 0 for no effect and ±100 for the full control effect; nearly all actives have a fitted effect of over 55% in size
Nrf2 ARE act: activates Nrf2 signaling; AREc32 ARE-luciferase reporter (MCF7-derived line), luminescence, 24 h; Potency, µM (titrated, usually from 46.1 µM), inactives show at the highest dose activation, usual class: activators; 410,000 tested, 0.31% active; AID 624171; also: potency is read from the fitted curve at half-maximal effect; % of control where 0% means no effect; nearly all actives have a fitted effect of over 65% in size
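For detection, Steady-Glo was added and plates sat 30 min at RT; before that, AREc32_Fluc cells grown overnight in OPTI-MEM/5% FBS had been treated with 23 nL compound for 24 hr at 37 deg C.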
ALOX12 inh: inhibitors of human 12S-lipoxygenase ALOX12. Potency, µM (series often up to 108 µM), inactives show at the top dose activity change, negative = inhibition, usual class: inhibitors. purified 12hLO, xylenol orange hydroperoxide absorbance. 580,000 tested, 1.1% active; also: potency is read from the fitted curve at half-maximal effect; % is scaled to controls: 0 for no effect and ±100 for the full control effect
Target sequence (P18054 whole entry, looked up): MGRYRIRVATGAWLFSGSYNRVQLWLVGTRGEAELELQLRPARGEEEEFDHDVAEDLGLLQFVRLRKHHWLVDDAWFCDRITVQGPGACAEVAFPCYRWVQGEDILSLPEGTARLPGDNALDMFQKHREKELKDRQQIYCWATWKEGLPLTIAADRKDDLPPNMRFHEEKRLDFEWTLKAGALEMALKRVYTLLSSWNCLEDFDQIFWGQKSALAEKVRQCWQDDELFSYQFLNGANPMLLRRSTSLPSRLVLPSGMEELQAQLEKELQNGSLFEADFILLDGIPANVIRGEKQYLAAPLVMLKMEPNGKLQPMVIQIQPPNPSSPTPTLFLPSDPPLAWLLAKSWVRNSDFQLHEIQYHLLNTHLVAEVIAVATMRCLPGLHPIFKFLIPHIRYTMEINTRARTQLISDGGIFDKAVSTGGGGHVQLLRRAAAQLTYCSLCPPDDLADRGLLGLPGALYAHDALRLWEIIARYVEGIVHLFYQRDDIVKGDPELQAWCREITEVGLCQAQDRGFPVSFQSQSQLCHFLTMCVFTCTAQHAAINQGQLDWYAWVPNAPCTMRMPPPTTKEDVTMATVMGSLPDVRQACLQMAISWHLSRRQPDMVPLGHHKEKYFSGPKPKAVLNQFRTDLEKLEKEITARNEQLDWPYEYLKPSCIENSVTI
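Purified human 12hLO at 150 nM in 25 mM Hepes, 0.01% Triton X-100, pH 7.0, preincubated 15 min at room temperature with compound. Reaction started with 40 uM arachidonic acid, 30 min at room temperature. Hydroperoxide measured by Fe-xylenol orange, 573/405 nm absorbance ratio.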
IL2 activator: activates IL-2 in a cell-based reporter assay | IL-2 activation reporter assay, cell-based qHTS; stimulated with anti-CD3/CD4/CD28 beads; in transgenic mouse T cells | activation, % (series mostly up to about 46 µM) | 360,000 tested, 0.065% active | AID 652025; in the data active = activation above about 50%; inconclusive = mostly about 30% to 49%; also: 0% is about no effect
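Readout: EGFP and DsRed signals by fluorescent plate cytometry. Unstimulated transgenic mouse T cells received compound 60 min before antibody-bead stimulation, then incubated 18 h at 37 degrees C.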
* = called active by the depositor; ! = not active in a repeat; [ ] = remark or other dose. Most compounds without a hit are left out; they make up all but 1.5% or so of the library. Unless noted, calls follow the shape of the dose curve; as a rule, active = well fitted curve in the direction sought with a large enough effect; inconclusive = small, poorly fitted or top-dose-only effect, or another doubt; inactive = no such curve, though single readings can be large; an effect the other way counts as inactive or inconclusive.

Results for COc1ccccc1CNC(=O)[C@H]1CN2CCC1C[C@@H]2Cn1cc(CO)nn1 (stereo partly drawn) ?
ALOX12 inh: -16%[176 µM]

How did C#C[C@H]1CN2CC[C@H]1C[C@@H]2CNC(=O)c1ccc(F)c(Cl)c1 do in these assays?
ALOX12 inh: -1%[176 µM]

Results for COc1ccc(CCNCc2ccc(Br)cc2)cc1 ?
ALOX12 inh: 22µM*

How did COc1ccc(N2C(=O)/C(=C/c3cc(C)n(-c4ccc(C)cn4)c3C)C(=O)NC2=S)c(OC)c1 do in these assays?
Integrin act MD: inconclusive; uPA generation: -7%; Nrf2 ARE act: 0%; ALOX12 inh: 35µM*; IL2 activator: -1

What do the screens show for `O=C1NCCCCCCN(Cc2ccccn2)[C@H]2CCC[C@@H]12`?
ALOX12 inh: inactive

How did Cc1ccc(S(=O)(=O)Oc2ccccc2C=C2C(=O)N(C)C(=O)N(C)C2=O)cc1 do in these assays?
Integrin act MD: 9%; uPA generation: -1%; Nrf2 ARE act: 3%; ALOX12 inh: 45µM*; IL2 activator: -5

What do the screens show for `C[N+]1(C)C2CCC1CC(OC(=O)c1c[nH]c3ccccc13)C2` (stereo not drawn)?
uPA generation: 0%; Nrf2 ARE act: -1%; ALOX12 inh: 45µM*; IL2 activator: 0

What do the screens show for `CC1Oc2cc3c(-c4c(O)cc(O)c5c(O)c6c(cc45)OC(C)C(C)C6=O)c(O)cc(O)c3c(O)c2C(=O)C1C` (stereo not drawn)?
Integrin act MD: -49%; uPA generation: 5.6µM*; Nrf2 ARE act: 0%; IL2 activator: -1

Results for Cc1ccc([N+](=O)[O-])[c]2c1[O][Hg]2 ?
ALOX12 inh: 0.051µM*

Results for C=C[C@H]1CN2CC[C@H]1C[C@@H]2CNC(=O)C1CC1 ?
ALOX12 inh: 54%[176 µM]

Results for Cn1c(=O)oc2cc(NC(=O)CCl)ccc21 ?
Integrin act MD: -65%; uPA generation: inconclusive; Nrf2 ARE act: 7.9µM*; ALOX12 inh: 0%; IL2 activator: -5

How did CC(C)CCN1CCCC2(CC(c3cccnc3)=NO2)C1 (stereo not drawn) do in these assays?
ALOX12 inh: 4%[12.5 µM]

What do the screens show for `CCOc1cncc(/C=C/CCNC)c1`?
ALOX12 inh: 18µM*

What do the screens show for `Cc1ccc(NC(=O)c2snnc2C)cc1Cl`?
Integrin act MD: -15%; uPA generation: -2%; Nrf2 ARE act: 5%; ALOX12 inh: -15%; IL2 activator: 0

How did O=C1c2ccccc2C(=O)N1SC1CCCCC1 do in these assays?
Integrin act MD: -63%; uPA generation: -4%; Nrf2 ARE act: 1%; ALOX12 inh: 16µM*; IL2 activator: -1

Results for COc1ccccc1N1CCN(Cc2ccc3c(c2)OCO3)CC1 ?
Integrin act MD: -31%; uPA generation: 6%; Nrf2 ARE act: -1%; ALOX12 inh: 0.71µM*; IL2 activator: -1

How did COc1ccc(CNCCc2c(C)[nH]c3ccc(OC)cc23)c(F)c1 do in these assays?
ALOX12 inh: 1.6µM*

How did CC(C)(CC(=O)O)CC(=O)N1C[C@@H]2C[C@H](C1)c1ccc(-c3cccc(C#N)c3)c(=O)n1C2 do in these assays?
ALOX12 inh: -8%[176 µM]

Results for O=C(COC(=O)Cc1ccccc1)Nc1ccc(SC(F)F)cc1 ?
Integrin act MD: 10%; uPA generation: 6%; Nrf2 ARE act: -1%; ALOX12 inh: 0%; IL2 activator: 4

Results for O=C(OCCc1ccccc1)c1cc(O)c(O)c(O)c1 ?
Integrin act MD: -26%; uPA generation: inconclusive; Nrf2 ARE act: 8%; ALOX12 inh: 2.8µM*; IL2 activator: 1

Results for Cc1nn(C(C)(C)C)c(C)c1/C=N/OC(=O)Nc1ccc(Cl)c(Cl)c1 ?
Integrin act MD: 2.8µM*; uPA generation: -5%; Nrf2 ARE act: -2%; ALOX12 inh: 4%; IL2 activator: -1

Results for C[C@](O)(COc1ccc(C#N)cc1)C(=O)Nc1ccc(C#N)c(C(F)(F)F)c1 ?
ALOX12 inh: -28%[57.4 µM]

How did COCc1nc(C2CC(N)C2)cc(N2CCCN3CCC[C@H]3C2)n1 (stereo partly drawn) do in these assays?
ALOX12 inh: -17%

Bioassay records as filed in PubChem BioAssay.
